87 sequences from the supplement of paper PMC4166925 can be followed below.

± gives the standard deviation of the averaged measurements. Whole data set: some 33,000 sequences, median “E-score (dimensionless, -0.5 to 0.5)” near -0.049, cut for the highest 2% near 0.37. The sample holds the highest values, similar sequences and a random draw of the others, so the mix is not that of the screen.

This assay deals with T1, PmTbr T-box DNA-binding domain (GST fusion).
T1 sequence: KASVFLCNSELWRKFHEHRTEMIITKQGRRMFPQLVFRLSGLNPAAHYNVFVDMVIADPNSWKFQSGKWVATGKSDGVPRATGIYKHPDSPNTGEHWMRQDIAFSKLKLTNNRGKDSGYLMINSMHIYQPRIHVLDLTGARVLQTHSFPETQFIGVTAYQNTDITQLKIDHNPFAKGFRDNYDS
As to the kind of experiment: PBM E-score of 8-mer (E-score (dimensionless, -0.5 to 0.5)); Tbr is Tbrain of the sea star Patiria miniata (Pm) or the sea urchin Strongylocentrotus purpuratus (Sp); higher = stronger binding preference. As to conditions: the construct has about 5 more residues each side. In outline:
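Primer extension turned Universal Agilent oligonucleotide arrays double-stranded. They were incubated with 200 nM protein in PBS (pH 7.5); the protein was a GST-fused Tbr T-box DNA-binding domain expressed in BL21 E. coli at 20 °C and purified on glutathione. Every ungapped 8-mer was scored from the scanned, quantified probe intensities, and the Universal PBM Analysis Suite gave each an enrichment E-score averaged over duplicate arrays.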
Take AGGTGAAA: the “PBM E-score of 8-mer” value worked out at 0.347 ± 0.022.

For ACGTGTAG, the “PBM E-score of 8-mer” value is 0.118 ± 0.015.

Take TGTGAGAA: the “PBM E-score of 8-mer” value was determined as 0.43 ± 0.0057.

As for TGCGAGAA, the “PBM E-score of 8-mer” value stood at 0.3906 ± 0.0012.

With AGCAGCAA, the “PBM E-score of 8-mer” value was determined as -0.118 ± 0.011.

For ATAACACG, the “PBM E-score of 8-mer” value was determined as 0.325 ± 0.05.

For AGTAGGTG, the “PBM E-score of 8-mer” value was determined as 0.4125 ± 0.00071.

Consider GAGGCCTA, for which the “PBM E-score of 8-mer” value was -0.176 ± 0.014.

In the case of AAAATTCT, the “PBM E-score of 8-mer” value is -0.1 ± 0.051.

For the sequence CACGTGAC, the “PBM E-score of 8-mer” value is 0.315 ± 0.0075.

Turning to AGATAGCT, the “PBM E-score of 8-mer” value is -0.0197 ± 0.1.

Turning to TCAAATCA, the “PBM E-score of 8-mer” value was -0.159 ± 0.042.

As for ACTCGCGC, the “PBM E-score of 8-mer” value is 0.29 ± 0.014.

AATGTGCG: the “PBM E-score of 8-mer” value is 0.27 ± 0.012.

Regarding CAGCGCGA, the “PBM E-score of 8-mer” value is 0.203 ± 0.029.

With GGGTGCTA, the “PBM E-score of 8-mer” value came out at 0.4326 ± 0.0028.

Turning to GTAGTCGA, the “PBM E-score of 8-mer” value was -0.0608 ± 0.0079.

With GCACAGCC, the “PBM E-score of 8-mer” value is -0.192 ± 0.031.

ACAAGTGC: the “PBM E-score of 8-mer” value is 0.249 ± 0.005.

With GTGTAGAA, the “PBM E-score of 8-mer” value is 0.164 ± 0.051.

On to CCTCACCA, for which the “PBM E-score of 8-mer” value came out at 0.141 ± 0.045.

In the case of CGGATGCC, the “PBM E-score of 8-mer” value was found to be -0.239 ± 0.09.

For CCGCCCCA, the “PBM E-score of 8-mer” value is -0.155 ± 0.064.

As to AGGTGGAG, the “PBM E-score of 8-mer” value was 0.141 ± 0.0032.

As for ACACATCG, the “PBM E-score of 8-mer” value came to 0.382 ± 0.017.

As for CACCTATG, the “PBM E-score of 8-mer” value came out at 0.429 ± 0.011.

Regarding GCACCAGA, the “PBM E-score of 8-mer” value was -0.03 ± 0.061.

In the case of ATGCTAGA, the “PBM E-score of 8-mer” value worked out at -0.158 ± 0.055.

Turning to AAACTTCG, the “PBM E-score of 8-mer” value worked out at 0.00852 ± 0.068.

Regarding AGTGTTTA, the “PBM E-score of 8-mer” value is 0.258 ± 0.043.

On to CGTGACCA, for which the “PBM E-score of 8-mer” value worked out at 0.259 ± 0.018.

As for CGTAGGCC, the “PBM E-score of 8-mer” value came to -0.213 ± 0.033.

For AAGTTAGC, the “PBM E-score of 8-mer” value was 0.192 ± 0.011.

On to CTACAGGC, for which the “PBM E-score of 8-mer” value is -0.125 ± 0.0056.

As to ATCGCAGG, the “PBM E-score of 8-mer” value stood at 0.0806 ± 0.064.

Take AACATGAT: the “PBM E-score of 8-mer” value is -0.0409 ± 0.098.

Turning to AAGTGTAC, the “PBM E-score of 8-mer” value is 0.0291 ± 0.019.

Take CGCACTTA: the “PBM E-score of 8-mer” value came to 0.293 ± 0.022.

Regarding CACCTGAC, the “PBM E-score of 8-mer” value stood at 0.387 ± 0.018.

For the sequence CGCGCGAG, the “PBM E-score of 8-mer” value came out at 0.27 ± 0.023.

For the sequence AGGCCTGG, the “PBM E-score of 8-mer” value is -0.293 ± 0.041.

Consider CGGTGTCC, for which the “PBM E-score of 8-mer” value amounted to -0.00395 ± 0.072.

For ACGCTAGT, the “PBM E-score of 8-mer” value is 0.036 ± 0.023.

Take AACAGGTG: the “PBM E-score of 8-mer” value came out at 0.4042 ± 0.00081.

Turning to GCCTTTCA, the “PBM E-score of 8-mer” value was -0.0251 ± 0.074.

On to ATCGACAA, for which the “PBM E-score of 8-mer” value is 0.222 ± 0.036.

As for GCACCACA, the “PBM E-score of 8-mer” value was 0.133 ± 0.047.

Take CCTAGCAA: the “PBM E-score of 8-mer” value stood at 0.128 ± 0.069.

As for GAAGGTCC, the “PBM E-score of 8-mer” value is -0.1794 ± 0.0013.

For CGTCACCC, the “PBM E-score of 8-mer” value amounted to 0.373 ± 0.021.

As for CGACACCG, the “PBM E-score of 8-mer” value is 0.273 ± 0.033.

ACTAGGTC: the “PBM E-score of 8-mer” value is -0.143 ± 0.0081.

As for TGACCTAA, the “PBM E-score of 8-mer” value worked out at -0.228 ± 0.013.

In the case of CGGTCTTA, the “PBM E-score of 8-mer” value amounted to -0.0111 ± 0.035.

With CACCTGCG, the “PBM E-score of 8-mer” value is 0.429 ± 0.019.

AGCGAAAG: the “PBM E-score of 8-mer” value was -0.0461 ± 0.031.

On to CGAGATCC, for which the “PBM E-score of 8-mer” value was found to be 0.0268 ± 0.01.

In the case of ATGGTGTC, the “PBM E-score of 8-mer” value came to 0.383 ± 0.02.

Take CTGGCACA: the “PBM E-score of 8-mer” value is 0.241 ± 0.0048.

For the sequence CAGCATAC, the “PBM E-score of 8-mer” value came to -0.00656 ± 0.045.

In the case of CGTGCGAG, the “PBM E-score of 8-mer” value is 0.358 ± 0.018.

Take AGTGAGAA: the “PBM E-score of 8-mer” value turned out to be 0.421 ± 0.025.

Turning to CGGCCAGA, the “PBM E-score of 8-mer” value was found to be -0.215 ± 0.011.

For the sequence CGACTTCC, the “PBM E-score of 8-mer” value was found to be -0.183 ± 0.002.

With CTCGCACA, the “PBM E-score of 8-mer” value turned out to be 0.375 ± 0.0071.

Regarding ACGGTGCC, the “PBM E-score of 8-mer” value was 0.158 ± 0.032.

GACCTGAC: the “PBM E-score of 8-mer” value is -0.0852 ± 0.017.

Turning to ACGTCGAC, the “PBM E-score of 8-mer” value was determined as 0.115 ± 0.035.

With CATTACCA, the “PBM E-score of 8-mer” value amounted to -0.0668 ± 0.0072.

GATACAGA: the “PBM E-score of 8-mer” value was -0.189 ± 0.0045.

On to GTCACCTA, for which the “PBM E-score of 8-mer” value amounted to 0.4173 ± 0.0026.

For AGGGTGAT, the “PBM E-score of 8-mer” value was found to be 0.197 ± 0.018.

TCACCCGA: the “PBM E-score of 8-mer” value was 0.0689 ± 0.025.

As for GAACCTGC, the “PBM E-score of 8-mer” value turned out to be -0.162 ± 0.0065.

On to CGAGGGAG, for which the “PBM E-score of 8-mer” value was -0.0838 ± 0.048.

Consider AGGAAGGG, for which the “PBM E-score of 8-mer” value is -0.28 ± 0.01.

Consider TACTACGA, for which the “PBM E-score of 8-mer” value was 0.0382 ± 0.023.

On to CCACACCC, for which the “PBM E-score of 8-mer” value turned out to be 0.395 ± 0.028.

As to AGCTCCCA, the “PBM E-score of 8-mer” value is -0.308 ± 0.076.

Take ACGATGTG: the “PBM E-score of 8-mer” value was 0.25 ± 0.067.

Consider TCTTCACA, for which the “PBM E-score of 8-mer” value stood at 0.377 ± 0.015.

As to GACCTGCA, the “PBM E-score of 8-mer” value came to 0.0626 ± 0.036.

As to GGTAACAC, the “PBM E-score of 8-mer” value amounted to 0.43 ± 0.0044.

Take CCTGTTGA: the “PBM E-score of 8-mer” value was 0.091 ± 0.045.

As to CCCGACAC, the “PBM E-score of 8-mer” value was 0.388 ± 0.012.

As for CACCTAAG, the “PBM E-score of 8-mer” value turned out to be 0.381 ± 0.021.

On to AAAGACCG, for which the “PBM E-score of 8-mer” value was found to be -0.149 ± 0.032.
